Measured values taken from the OligoGym collection.

Biological target: DDB2
Experiment: pooled miR-30 sensor sort-seq; sequence = guide strand
Conditions: shRNA
Note: reference of the scale not given here.

Row | Sequence | sensor-assay potency score (higher = more potent)
1 | TTTGAAATTAGGATCTGGGTAT | -0.00871
2 | TTCGGCTACTAGCAGACACATC | -1.25
3 | AACTCGGATCTCGCTCTTCTGG | -1.5
4 | TAATATCCGGTAAGAATCCAGA | -0.584
5 | TACAATCTCGGAGGTCTTCTGG | -0.449
6 | AACTTTTGAAATTAGGATCTGG | 0.321
7 | TTTAACAAATCGCCACCTCTGC | -0.868
8 | TAAACTCGGATCTCGCTCTTCT | 0.0905
9 | TTTAGTTCCAAGATAACCTTGG | 0.69
10 | TCAAATAACTGCTTGATCCCTC | 0.323
11 | TTTTGAAATTAGGATCTGGGTA | -0.102
12 | TAGAGCTGACACATCATCTTCC | 0.382
13 | TCTCCTGTGACCACCATTCGGC | -0.886

Biological target: DDX28
Experiment: as above
Conditions: shRNA

Row | Sequence | sensor-assay potency score (higher = more potent)
14 | TATGTCTCGGGAGCTCTTCTGG | -0.986
15 | TTGACAACCAGCTCCACACCAG | -0.162
16 | TAGTCCTGGAAGACTTCTCCTT | -1.12
17 | ATAATTGACAACCAGCTCCACA | -0.971
18 | TTCCAGGAAGCTTTCATCCAGC | -0.626
19 | TCATCCAACACCAAGAAGGAGA | -0.925
20 | TTCGTCGGGACTGCGGACCGTG | -0.386
21 | TTGGATTTTGTGGTCATCCAGA | -0.675
22 | TAGTGCGTGCAGCACACGGGGC | -1.65
23 | TAATCTTGCAGCGTTGGGGGGA | -0.579
24 | TAGCTGAGAGTCTTGCCACTGC | -0.373
25 | TTCTGCTCTGTCACGATGCTTG | -0.667

Biological target: DDX49
Experiment: as above
Conditions: shRNA

Row | Sequence | sensor-assay potency score (higher = more potent)
26 | TCATCCATCACCAGGAAGCGGA | -1.17
27 | TAGATGCTGGACTTGAACTTGG | -0.112
28 | TCTGTTGCGATCAGGATCCGGT | 0.242
29 | TTGATGACCACCTGTACCGTAG | -0.168
30 | TTGATCTGCTCCTCGATGGCGT | 0.0961
31 | TTGATCTCACACTCTCTTCGCA | -0.0453
32 | TTTGATCTCACACTCTCTTCGC | -0.199
33 | TCGTACTGTGTCACCAGCGTGA | -0.48
34 | TTGTGGTTGATGACCACCTGTA | -0.316
35 | TGATCTCACACTCTCTTCGCAC | -1.01
36 | TCTTTCTGCTTCATCATGGAGT | -0.0519
37 | TTCTTCTTGATCTGCTCCTCGA | -0.688

Biological target: DEF6
Experiment: as above
Conditions: shRNA

Row | Sequence | sensor-assay potency score (higher = more potent)
38 | TTAGGGAGGAGTCACGGTGGGC | -1.27
39 | TCAACTGCTTCAGCTTCTCTTC | -0.841
40 | AAGAGCTCCAGGAACTGCCAGA | -0.993
